# Assay results as given in PubChem BioAssay (NCATS).
# Results filed as inconclusive are left out. Entries that show only a call come without a potency. Active and inactive are the calls of the source. The call rests on the fitted dose curve; in most records, active means well fitted inhibition curve with a large enough effect; inconclusive means small, poorly fitted or top-dose-only effect; inactive means flat fitted curve, though single readings scatter.
# Experiments:
# Test in all cases: qHTS profiling for inhibitors of Plasmodium falciparum proliferation (AID 504749); further: nearly all actives have a fitted effect of over 60% in size
# Settings in all cases: P. falciparum in erythrocytes, SYBR Green DNA, 72 h; series mostly up to 28.7 µM
# [1] = tested on: DIV30
# Method in brief: (§1)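 Quantitative HTS: compounds pinned into medium, infected erythrocytes added (0.3% parasitemia, 2.5% hematocrit), 72 h culture at 37 C under 5% CO2. Saponin/Triton lysis with SYBR Green I, overnight RT, then fluorescence read.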
# [2] = tested on: Dd2
# Method in brief: as §1
# [3] = tested on: FAB9
# Method in brief: as §1
# [4] = tested on: GB4
# Method in brief: as §1
# [5] = tested on: HB3
# Method in brief: as §1
# [6] = tested on: ICS
# Method in brief: as §1
# [7] = tested on: JCK
# Method in brief: as §1
# [8] = tested on: N140
# Method in brief: as §1
# [9] = tested on: P94_40
# Method in brief: as §1
# [10] = tested on: PC49
# Method in brief: as §1
# [11] = tested on: TAB113
# Method in brief: as §1
# [12] = tested on: DIV17
# Method in brief: as §1
# [13] = tested on: PC26
# Method in brief: as §1
# [14] = tested on: ECU
# Method in brief: as §1
# [15] = tested on: PAD
# Method in brief: as §1
# [16] = tested on: PC15
# Method in brief: as §1
# [17] = tested on: SC27B
# Method in brief: as §1
# [18] = tested on: TAB109
# Method in brief: as §1
# [19] = tested on: P93_24
# Method in brief: as §1
# [20] = tested on: TAB165
# Method in brief: as §1
# Potency means the concentration at half of the fitted maximal effect.
SMILES,Potency [1],Potency [2],Potency [3],Potency [4],Potency [5],Potency [6],Potency [7],Potency [8],Potency [9],Potency [10],Potency [11],Potency [12],Potency [13],Potency [14],Potency [15],Potency [16],Potency [17],Potency [18],Potency [19],Potency [20]
O=C(O)c1cc(=O)c2c3nc4ccccc4oc-3cc(=O)c2[nH]1,inactive,12.6 µM (active),inactive,16.9 µM (active),12.6 µM (active),0.891 µM (active),inactive,inactive,inactive,inactive,inactive,–,–,–,–,–,–,–,–,–
CCCCC(CC)COC(=O)CC(C(=O)OCC(CC)CCCC)S(=O)(=O)O (configuration not stated),inactive,–,–,inactive,–,–,–,–,–,–,–,inactive,inactive,–,–,–,–,–,–,–
O=CCCCC=O,–,inactive,inactive,–,–,7.08 µM (active),inactive,inactive,inactive,inactive,inactive,–,–,inactive,inactive,inactive,inactive,inactive,–,–
CN=C(NC#N)Nc1ccc(C2=NNC(=O)C[C@@H]2C)cc1,–,inactive,inactive,–,inactive,inactive,inactive,inactive,inactive,inactive,inactive,–,–,inactive,inactive,inactive,inactive,inactive,inactive,inactive
CC1(C)C(C=C(Cl)Cl)C1C(=O)OCc1cccc(Oc2ccccc2)c1 (configuration not stated),inactive,–,inactive,inactive,inactive,–,inactive,inactive,inactive,inactive,inactive,inactive,inactive,inactive,inactive,inactive,inactive,inactive,inactive,inactive
CCCCCCOc1ccc(C(=N)N(CCCC)CCCC)c2ccccc12,–,–,–,10.7 µM (active),–,2.82 µM (active),–,–,12.6 µM (active),–,10 µM (active),12 µM (active),–,8.91 µM (active),–,10 µM (active),–,7.94 µM (active),inactive,12.6 µM (active)
CCCCCC(CC)COC(=O)CC(C(=O)OCC(CC)CCCC)S(=O)(=O)O (configuration not stated),–,inactive,inactive,–,inactive,inactive,inactive,inactive,inactive,inactive,inactive,–,–,inactive,inactive,inactive,inactive,inactive,inactive,inactive
COC(=O)[C@H]1[C@H]2CC3c4[nH]c5ccccc5c4CCN3C[C@@H]2CC[C@@H]1O (some centres not stated),–,inactive,inactive,–,inactive,inactive,inactive,inactive,–,inactive,inactive,–,–,inactive,inactive,inactive,inactive,inactive,inactive,inactive
CC(Cc1ccc(O)c(O)c1)C(C)Cc1ccc(O)c(O)c1 (configuration not stated),inactive,–,inactive,–,inactive,10 µM (active),inactive,inactive,–,inactive,inactive,–,–,inactive,–,–,inactive,–,–,–
CC(=O)Oc1cc(C)c(OC(C)=O)c2ccccc12,–,–,–,7.57 µM (active),–,6.31 µM (active),–,–,–,–,–,6.75 µM (active),7.57 µM (active),–,–,4.47 µM (active),–,–,7.94 µM (active),12.6 µM (active)
CN1C(=O)CN2CCc3ccccc3C2c2cc(Cl)ccc21 (configuration not stated),–,inactive,inactive,–,inactive,–,inactive,–,inactive,inactive,–,6.01 µM (active),–,–,–,inactive,–,–,–,–
O=C(Nc1cccc(C(F)(F)F)c1)c1cc(Br)cc(Br)c1O,13.5 µM (active),–,–,–,–,8.91 µM (active),10 µM (active),11.2 µM (active),–,–,12.6 µM (active),13.5 µM (active),–,10 µM (active),–,–,8.91 µM (active),–,–,14.1 µM (active)
CN(C)CCCN1c2ccccc2C(C)(C)c2ccccc21,–,–,inactive,–,inactive,–,inactive,–,–,inactive,–,4.78 µM (active),–,inactive,inactive,–,–,–,–,–
CCOC(=O)C1=C(C)NC(C)=C(C(=O)OCC)C1c1ccccc1C=CC(=O)OC(C)(C)C,13.5 µM (active),–,11.2 µM (active),10.7 µM (active),12.6 µM (active),4.47 µM (active),inactive,10 µM (active),–,–,–,15.1 µM (active),10.7 µM (active),–,–,10 µM (active),11.2 µM (active),–,7.08 µM (active),11.2 µM (active)
Clc1cc(Cl)c(OCC#CI)cc1Cl,–,–,–,10.7 µM (active),–,7.94 µM (active),–,10 µM (active),11.2 µM (active),–,5.01 µM (active),13.5 µM (active),–,–,11.2 µM (active),–,–,11.2 µM (active),7.94 µM (active),11.2 µM (active)
CC1=C(/C=C/C(C)=C/C=C/C(C)=C/CO)C(C)(C)CCC1,–,14.1 µM (active),inactive,–,–,7.08 µM (active),inactive,8.91 µM (active),–,–,11.2 µM (active),16.9 µM (active),–,10 µM (active),–,–,–,–,–,–
CCN(CC)CCOc1ccc(-c2nc3cc(Cl)ccc3s2)cc1,inactive,–,inactive,16.9 µM (active),inactive,–,inactive,inactive,–,inactive,–,15.1 µM (active),inactive,–,–,–,inactive,–,–,–
NC1C2CN(c3nc4c(cc3F)c(=O)c(C(=O)O)cn4-c3ccc(F)cc3F)CC12 (configuration not stated),inactive,–,–,–,–,–,–,–,–,–,–,–,inactive,–,–,–,–,–,–,–
